Results published in PubChem BioAssay (NCATS).
Records with an inconclusive call do not appear. Entries that show only a call come without a potency. Activity calls are given as the source filed them. Calls come from the whole dose curve; as a rule, active = well fitted inhibition curve with a large enough effect; inconclusive = small, poorly fitted or top-dose-only effect; inactive = flat fitted curve, though single readings scatter.

system: Zika virus NS2B-NS3 protease; assay: Primary screen GU AMC qHTS for Zika virus inhibitors (AID 1347154); details: Zika NS2B-NS3 unlinked protease, AMC fluorogenic substrate; series mostly up to 54.1 µM; note: nearly all actives have a fitted effect of over 70% in size
In short: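 Fluorogenic AMC-substrate cleavage by noncovalent NS2B-NS3 protease complex (25 nM, pH 8.0 Tris buffer with Tween 20) followed for 15 minutes at room temperature (~20% conversion). Percent inhibition from ex340/em450 signal change, fitted by 4-parameter Hill equation.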

SMILES	Potency
CCCCCNC(=O)N1CCC(CN(Cc2ccc(Cl)cc2)Cc2ccc([N+](=O)[O-])s2)C1 (stereo not drawn)	inactive
Cn1cc(C=C2C(=O)Nc3cccnc32)c2ccccc21	inactive
CC[C@@H]1C=C(C)C[C@H](C)C[C@H](OC)[C@H]2O[C@@](O)(C(=O)C(=O)N3CCCC[C@@H]3C(=O)O[C@H](C(C)=C[C@@H]3CC[C@H](Cl)[C@H](OC)C3)[C@H](C)[C@@H](O)CC1=O)[C@H](C)C[C@H]2OC	inactive
O=C(O)c1ccc(-c2c[nH]c3ncc(-c4ccccc4)cc23)cc1C1CCCC1	inactive
NS(=O)(=O)c1ccc(NC2=CC(=O)c3ccccc3C2=O)cc1	inactive
O=C1C(Cl)=C(NCCN2CCOCC2)C(=O)c2ncccc21	inactive
O=C(O)Cc1cccc2ccccc12	inactive
CC(=O)OC1C(C)OC(Oc2c(-c3ccc(O)cc3)oc3cc(O)cc(O)c3c2=O)C(O)C1OC(C)=O (stereo not drawn)	inactive
CC=C(C)C(=O)O[C@H]1C(C)=C[C@]23C(=O)[C@@H](C=C(CO)[C@@H](O)[C@]12O)[C@H]1[C@@H](C[C@H]3C)C1(C)C	inactive
c1ccc2c(Cc3c[nH]c4ccccc34)c[nH]c2c1	inactive
Nc1ncnc2ccccc12	inactive
CC1(C)S[C@H]2[C@H](NC(=O)[C@@H](N)c3ccc(O)cc3)C(=O)N2[C@@H]1C(=O)O	inactive
COc1ccc2cccc(CCNC(C)=O)c2c1	inactive
O=C1c2ccccc2-[n+]2ccc3c([nH]c4ccccc43)c21	inactive
C=C1C(=O)OC(CCCCCCCC)C1C(=O)O (stereo not drawn)	inactive
Cc1ccc([C@@H]2O[C@H](CO)[C@@H](O)[C@H](O)[C@@H]2O)cc1Cc1ccc(-c2ccc(F)cc2)s1	inactive
Cc1nnc(C(C)C)n1C1C[C@H]2CC[C@@H](C1)N2CC[C@H](NC(=O)C1CCC(F)(F)CC1)c1ccccc1 (stereo partly drawn)	inactive
Clc1ccc(-c2nc3sccn3c2C=NOCc2ccc(Cl)c(Cl)c2)cc1	inactive
O=C(OCC#CCSc1nnc(-c2cccc3ccccc23)o1)c1cc2ccccc2s1	inactive
CN(C)Cc1cccc(N=C(c2ccccc2)c2c(O)[nH]c3cc(C(=O)N(C)C)ccc23)c1	inactive
CO[C@H]1C[C@@H]2CC[C@@H](C)[C@@](O)(O2)C(=O)C(=O)N2CCCC[C@@H]2C(=O)O[C@H]([C@H](C)C[C@@H]2CC[C@H](OC(=O)C(C)(CO)CO)[C@H](OC)C2)CC(=O)[C@H](C)C=C(C)[C@@H](O)[C@@H](OC)C(=O)[C@H](C)C[C@H](C)C=CC=CC=C1C	inactive
NS(=O)(=O)c1cccc2c1C(=O)c1cccc(O)c1C2=O	inactive
CCNc1cc(NC2CCC(O)CC2)nc(Nc2ccc3c(ccn3Cc3ccccc3)c2)n1 (stereo not drawn)	inactive
CCN(CC)CCOc1ccc(C(=C(Cl)c2ccccc2)c2ccccc2)cc1	inactive
CCCCCN(C)CCC(O)(P(=O)(O)O)P(=O)(O)O	inactive
O=C(Nc1cc(Cl)cc2c1[nH]c1cnccc12)c1cccnc1	inactive
O=C(Nc1c(Cl)cncc1Cl)c1ccc(OC(F)F)c(OCC2CC2)c1	inactive
CC(=NNC(=S)N1CCC1)c1ccccn1	inactive
